The results in this text go back to PubChem BioAssay (Tox21).

Inconclusive results are not listed. Active and inactive are the calls of the source. Calls come from the whole dose curve; as a rule, active = well fitted cell-killing curve with a large enough effect in the repeat runs; inconclusive = weak or mixed curves, or effect the other way; inactive = no such curve, though single readings can be large or run the other way.

The assay can be described thus: qHTS assay to identify small molecule antagonists of the glucocorticoid receptor (GR) signaling pathway - cell viability counter screen (AID 720693). Note: nearly all actives have a fitted effect of over 55% in size. The conditions noted are these: GR-bla HeLa viability, CellTiter-Glo luminescence, 18 h, with 5 nM dexamethasone present; series mostly up to 58.5 µM. An excerpt:
National Center for Advancing Translational Sciences [NCATS]
NIH Chemical Genomics Center [NCGC]
U.S. Environmental Protection Agency [EPA]
National Institutes of Environmental Health Sciences [NIEHS]
National Toxicology Program [NTP]
U.S. Food and Drug Administration [FDA]
The Glucocorticoid receptor (GR) is one of the members of the nuclear receptor family of ligand-dependent transcription factors. GR plays a critical role in carbohydrate, protein and lipid metabolisms and programmed cell death. CellSensor GR-bla HeLa cell line (Invitrogen) contains a beta-lactamase reporter gene under the control of the glucocorticoid response element stably integrated into HeLa cells, a cervical cancer cell line that expresses glucocorticoid receptor. The activation of the reporter gene under culture conditions can be detected by fluorescence intensity. This cell line has been used to screen the Tox21 10K compound library and to identify the compounds that inhibit the GR signaling. The cytotoxicity of the Tox21 compound library against the GR-bla HeLa cell line was tested in parallel by measuring the cell viability using CellTiter-Glo assay in the same wells.
Tox21 Assay Protocol Summary:
The GR-bla HeLa cells were dispensed at 1500 cells/5 ul/well in 1536-well black wall/clear bottom plates using a Multidrop Combi (ThermoFisher Scientific, Waltham, MA) dispenser. After the assay plates were incubated at a 37 C/5% CO2 incubator for 4 hours, 23 nL of compounds dissolved in DMSO, positive controls or DMSO only was transferred to the assay plate by a pintool station (Kalypsys, San Diego, CA), followed by addition of 1 uL of dexamethasone (5 nM, final concentration in the well). The plates were incubated at 37 C for 18 hours. After 1 uL of LiveBLAzerTM B/G FRET substrate was added using a Flying Reagent Dispenser (Aurora Discovery, San Diego, CA), the plates were incubated at room temperature (RT) for 2 hours, and fluorescence intensity was measured by an Envision plate reader (PerkinElmer, Shelton, CT). After measurement of bla assay, 3 ul CellTiter-Glo (Promega, Madison, WI) was added to measure the cytotoxicity and the plates were then incubated at RT for 30 min. The luminescence was measured using a ViewLux (Perkin Elmer) plate reader.
For the compound `O=[N+]([O-])c1ccc(CCO)cc1`, the compound was called inactive.

As for `C=CC(=O)N1CCOCC1`, the compound was classed as inactive. Regarding `COc1cc(C)cc(O)c1`, the outcome was inactive. `O=Cc1ccccc1[N+](=O)[O-]`: the result was inactive. For the compound `C=C[Si](OC)(OC)OC`, the compound was classed as inactive. As to `CCCCOCC(C)OCC(C)O` (stereo not given), the call was inactive. The entry for `Cc1ccc(Nc2ccc(O)c3c2C(=O)c2ccccc2C3=O)cc1` is “inactive”. With `N#CCN(CC#N)CCN(CC#N)CC#N`, the outcome was inactive. For `CCCc1ccc(N)cc1`, the compound was called inactive. With `CC1(C)SC(C)(C)SC(C)(C)S1` the entry was “inactive”; with `Cc1nc(-c2ccc(OCC(C)C)c(C#N)c2)sc1C(=O)O`, “inactive”. With `CCCCCCCCCCCCCCCCCC(=O)OCCCCCCCCCCCCCC(C)C` the entry was “inactive”; with `O=C(O)/C=C/c1ccc(/C=C/C(=O)O)cc1`, “inactive”; with `NC(=O)c1c(Cl)cccc1Cl`, “inactive”.

For the compound `CC(=O)N[C@@H](CCC(N)=O)C(=O)O`, the call was inactive. Consider `C[N+](C)(C)CC[N+]1(C)Cc2c(Cl)c(Cl)c(Cl)c(Cl)c2C1`, for which the compound was called inactive.

Regarding `CC(C)(O)c1ccccc1`, the call was inactive. The entry for `C=C(C)C(=O)OCCCCCCCCCCCCCCCCCC` is “inactive”. Turning to `Nc1ccc2cc(S(=O)(=O)O)ccc2c1`, the call was inactive.

Consider `CC(C)(C)OC(=O)N1C[C@@H](F)C[C@H]1C(=O)O`, for which the compound was classed as inactive. The entry for `Nc1[nH]c(=O)ncc1F` is “inactive”; for `CN(C)CCn1nnnc1SCC1=C(C(=O)O)N2C(=O)[C@@H](NC(=O)Cc3csc(N)n3)[C@H]2SC1` it is “inactive”. With `CCCCCCCCCCC1CO1` (stereo not given) the entry was “inactive”. The entry for `Cc1ncc(CSSCc2cnc(C)c(O)c2CO)c(CO)c1O` is “inactive”; for `CC(C)[N+](C)(C)CC(O)COc1cccc2ccccc12` (stereo not given) it is “inactive”; for `CC(C)c1ccc2oc3nc(N)c(C(=O)O)cc3c(=O)c2c1` it is “inactive”. Take `NC(=O)c1ncn([C@@H]2O[C@H](CO)[C@@H](O)[C@H]2O)c1O`: the outcome was inactive. With `COC(=O)c1ccc(C(=O)OC)c(C(=O)OC)c1` the entry was “inactive”. On to `CN(C)N=Nc1ccccc1`, for which the compound was classed as inactive. Consider `C(=C(c1ccccc1)c1ccccc1)c1ccccc1`, for which the call was inactive. The entry for `O=C(O)c1ccc[n+]([O-])c1` is “inactive”; for `NS(=O)(=O)c1cc2c(cc1C(F)(F)F)NC(Cc1ccccc1)NS2(=O)=O` (stereo not given) it is “inactive”. The entry for `C=CC(=O)OCCCCCC` is “inactive”. Take `CC/C=C\C#N`: the outcome was inactive. In the case of `O=C1OC(=O)c2cc([N+](=O)[O-])ccc21`, the result was inactive. Consider `Cc1cc(C)c(NC(=O)CN(CC(=O)O)CC(=O)O)c(C)c1Br`, for which the outcome was inactive. With `CCCC(=O)O[C@]1(C(=O)CCl)[C@@H](C)C[C@H]2[C@@H]3CCC4=CC(=O)C=C[C@]4(C)[C@@]3(F)C(=O)C[C@@]21C` the entry was “inactive”; with `c1cc(CN2CCCCC2)cc(OCCCNc2nc3ccccc3s2)c1`, “inactive”.

As for `Cc1ccc(N)cc1[N+](=O)[O-]`, the result was inactive. Consider `Cn1ccc2cc3c(cc21)CCN3C(=O)Nc1cccnc1`, for which the compound was classed as inactive.
